Laboratory results from PubChem BioAssay AID624125 (The Scripps Research Institute Molecular Screening Center, 2012).
Out of some 360,000 compounds screened, about 2,600 (0.72%) were called active. The full list was thinned out, with actives kept by preference. Unmarked numbers belong to inactive results.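 The calls were made as follows: active = inhibition above its plate's cutoff, the mean inhibition of sample wells plus 3 SD (cut at about 27% in these data); inactive = the rest.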

target: Muscarinic acetylcholine receptor M4 (Homo sapiens) (UniProt P08173); assay: CHRM4 blockers of acetylcholine calcium response – CHO cells, Fluo-8 calcium fluorescence, primary screen (AID 624125); details: CHO-hM4 cells, ACh EC80, Fluo-8 calcium fluorescence; at 3 µM; stronger effect = higher value;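 also: 0% = acetylcholine EC80 with DMSO and 100% = DMSO without agonist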
Sequence (P08173 whole entry, looked up): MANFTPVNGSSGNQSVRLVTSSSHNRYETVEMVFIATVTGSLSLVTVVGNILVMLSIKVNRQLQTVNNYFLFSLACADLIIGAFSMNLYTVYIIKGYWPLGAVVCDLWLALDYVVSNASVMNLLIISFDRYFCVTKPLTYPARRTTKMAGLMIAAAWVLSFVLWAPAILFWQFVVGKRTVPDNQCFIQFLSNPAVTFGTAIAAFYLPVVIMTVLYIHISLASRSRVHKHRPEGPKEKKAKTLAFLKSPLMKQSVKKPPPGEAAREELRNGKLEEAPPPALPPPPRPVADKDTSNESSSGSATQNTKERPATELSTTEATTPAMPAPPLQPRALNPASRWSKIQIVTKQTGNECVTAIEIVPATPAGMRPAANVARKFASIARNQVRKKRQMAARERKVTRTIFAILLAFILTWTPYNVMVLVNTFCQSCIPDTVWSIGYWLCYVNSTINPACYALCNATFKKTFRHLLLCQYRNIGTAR

Structure (SMILES) | inhibition
Cc1cccc2c1-c1sc(C(=O)NCCCN3CCc4ccccc4C3)cc1CO2 | 45.9% (active)
O=c1[nH]c(=O)n(Cc2ccco2)c2c1C(C(F)(F)F)(C(F)(F)F)N=C(c1ccco1)N2 | 4%
Cc1c(C(=O)Nc2ccccc2)sc2nc3n(c(=O)c12)CCCCC3 | -0.96%
O=C(Nc1c2c(nn1-c1ccc(F)cc1)CS(=O)C2)C12CC3CC(CC(C3)C1)C2 (centres undefined) | -0.1%
CCN1CCN(c2cc3nc(C)n(Cc4ccccc4)c(=O)c3cc2NC(=O)c2ccccc2F)CC1 | 84.6% (active)
CCC1SC(CC)C(=O)N(CC(=O)NC2CCCCC2)C1=O (centres undefined) | 4.12%
CN=C1C=C/C(=N/N=c2\ccn(O)cc2C)C=C1C | 11.9%
Cc1cccc(C)c1Nc1nnc(SCC(=O)NCCCN2CCCC2=O)s1 | -0.57%
CC1(C)Cc2c(sc3nc4n(c(=N)c23)CCCCC4)CO1 | 3.83%
Cc1nn(-c2ccccc2)c2c1c(C)c(CCC(=O)NCC1CCCO1)c(=O)n2C (centres undefined) | -9.84%
Cc1ccc2[nH]cc(CCCN3C(=O)c4ccccc4C3=O)c2c1 | -6.81%
Fc1ccccc1COc1ccccc1CNCc1ccncc1 | -4.74%
CCN(CC)P(=O)(C(NC(=O)OC)C(F)(F)C(F)(F)C(F)(F)C(F)F)N(CC)CC (centres undefined) | 2.64%
Cc1cccc(NC(=O)c2nc(S(=O)(=O)Cc3ccccc3)ncc2Cl)c1 | 51.3% (active)
COc1ccc(CC(=O)Nc2c3c(nn2-c2cccc(Cl)c2)CS(=O)C3)cc1 (centres undefined) | 3.64%
O=C(c1cccs1)C1C(c2ccc(Br)cc2)NC(=S)NC1(O)C(F)(F)F (centres undefined) | 77.3% (active)
CC(=O)N(CC1CCCO1)C1(C(=O)NC2CCCC2)CCCCC1 (centres undefined) | -5.29%
COc1ccc(-c2onc3ccc(C(C)=O)cc23)cc1 | -10.7%
CCCCCCCCn1c2c(c(=N)c3c1CCC3)CCCC2 | 36.8% (active)
Cc1ccc(NC(=O)C(C)OC(=O)Cc2c[nH]c3ccccc23)cc1S(=O)(=O)N1CCOCC1 (centres undefined) | -17.2%
Cc1c([N+](=O)[O-])c(N)nn1C | -10.8%
Cc1ccc(NC(=O)CN2CCc3ccccc3C2)cc1C | 1.35%
COc1cc(NC(=S)NNC(=O)CC(C)C)c(OC)cc1Cl | -7.19%
CC1(C)Cc2cccc(OCC(=O)N3CCN(c4ccc([N+](=O)[O-])cc4)CC3)c2O1 | -2.84%
